Laboratory results as given in PubChem BioAssay (NCATS).
Values joined by “and” are separate entries in the source; they are usually repeats but may differ in a detail not shown here. Equal entries are not always repeated. Records with an inconclusive call do not appear. Entries that show only a call come without a potency. Active and inactive are the calls of the source. Unless noted, the call rests on the fitted dose curve; in most records, active means well fitted curve in the direction sought with a large enough effect; inconclusive means small, poorly fitted or top-dose-only effect, or another doubt; inactive means no such curve, though single readings can be large; an effect the other way counts as inactive or inconclusive.

Experiments:
[1] = qHTS profiling of the MIPE4 collection as inhibitors of Plasmodium falciparum (DD2) proliferation (AID 743345; call rule not given here); conditions: P. falciparum Dd2 in erythrocytes, SYBR Green DNA, 72 h; at 28.5 µM (top of the series)
Outline: (§1)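 Parasite DNA was quantified by SYBR Green I fluorescence (ex 485, em 535 nm) after overnight lysis in saponin/Triton buffer at room temperature. Cultures at 0.3% parasitemia and 2.5% hematocrit were first exposed to compound for 72 h at 37 C; signals were normalised to artemisinin (0.29 uM) and vehicle wells.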

[2] = qHTS profiling of the MIPE4 collection as inhibitors of Plasmodium falciparum (HB3) proliferation (AID 743347; call rule not given here); conditions: P. falciparum HB3 in erythrocytes, SYBR Green DNA, 72 h; at 28.5 µM (top of the series)
Outline: as §1

[3] = tested on: Zika virus NS2B-NS3 protease; experiment: Primary screen GU AMC qHTS for Zika virus inhibitors (AID 1347154); conditions: Zika NS2B-NS3 unlinked protease, AMC fluorogenic substrate; series mostly up to 54.1 µM; further: nearly all actives have a fitted effect of over 70% in size
Outline: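 Fluorogenic AMC-substrate cleavage by noncovalent NS2B-NS3 protease complex (25 nM, pH 8.0 Tris buffer with Tween 20) followed for 15 minutes at room temperature (~20% conversion). Percent inhibition from ex340/em450 signal change, fitted by 4-parameter Hill equation.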

[4] = Primary qHTS for small molecule stabilizers of the endoplasmic reticulum resident proteome: Secreted ER Calcium Modulated Protein (SERCaMP) assay (AID 1508630); conditions: SH-SY5Y GLuc-SERCaMP (Gaussia luciferase released on ER calcium loss) secretion, thapsigargin, luminescence; series mostly up to 38.4 µM
Outline: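 The SH-SY5Y reporter protocol was run at 3 concentrations up to 38.3 uM (primary) or 11 concentrations (follow-up): 16 h compound, 100 nM thapsigargin for 4 h, then extracellular luciferase luminescence.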

[5] = qHTS profiling for inhibitors of Plasmodium falciparum (3D7) proliferation (AID 743322; call rule not given here;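 further: infected erythrocytes exposed to compound for 72 h before lysis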); conditions: P. falciparum 3D7 proliferation; at 28.7 µM (top of the series)
Outline: as §1

[6] = qHTS profiling for inhibitors of Plasmodium falciparum (DD2) proliferation (AID 743323; call rule not given here); conditions: lower = more inhibition; at 28.7 µM (top of the series)
Outline: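 Parasite DNA quantified by SYBR Green fluorescence (ex 485, em 535 nm) after saponin/Triton lysis and overnight dark incubation. Cultures: 0.3% parasitemia, 2.5% hematocrit, 72 h, 37 C; data scaled between DMSO and 0.29 uM artemisinin.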

[7] = qHTS profiling for inhibitors of Plasmodium falciparum (HB3) proliferation (AID 743324); conditions: Plasmodium falciparum HB3 blood-stage proliferation; at 28.7 µM (top of the series)
Outline: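 SYBR Green fluorescence (485 ex/535 em) of lysed cultures, incubated overnight at room temperature in the dark, quantifies parasite DNA. Infected erythrocytes at 0.3% parasitemia and 2.5% hematocrit were exposed 72 h; values normalized to DMSO and 0.29 uM artemisinin controls.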

[8] = target: Cytochrome P450 3A4 (Homo sapiens) (UniProt P08684); experiment: qHTS Assay for Activators of Cytochrome P450 3A4 (AID 885); conditions: recombinant CYP3A4, Luciferin-PPXE luminescence, 60 min; series mostly up to 57.1 µM; further: nearly all actives have a fitted effect of over 65% in size
Chain of Cytochrome P450 3A4 (Homo sapiens) (P08684 whole entry, looked up): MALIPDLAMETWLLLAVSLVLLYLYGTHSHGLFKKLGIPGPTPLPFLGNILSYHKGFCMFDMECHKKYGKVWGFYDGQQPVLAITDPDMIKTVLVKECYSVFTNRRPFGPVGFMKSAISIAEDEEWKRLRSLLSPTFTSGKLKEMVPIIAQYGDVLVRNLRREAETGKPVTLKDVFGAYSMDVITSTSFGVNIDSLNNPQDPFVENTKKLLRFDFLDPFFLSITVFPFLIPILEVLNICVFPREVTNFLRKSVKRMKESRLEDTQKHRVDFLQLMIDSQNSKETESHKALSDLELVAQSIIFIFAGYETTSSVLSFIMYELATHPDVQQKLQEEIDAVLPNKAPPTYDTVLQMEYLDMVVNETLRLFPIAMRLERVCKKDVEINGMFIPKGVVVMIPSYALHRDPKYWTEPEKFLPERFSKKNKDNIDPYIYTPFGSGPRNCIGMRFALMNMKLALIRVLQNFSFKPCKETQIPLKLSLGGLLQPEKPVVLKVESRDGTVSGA
Outline: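 Luminescent readout of luciferin formed from 25 uM Luciferin-PPXE (KM level) by 20 nM CYP3A4 in 200 mM KPO4, with 60 min NADPH-driven reaction at room temperature after 10 min compound exposure. Ketoconazole (57 uM) defined 100% inhibition.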

[9] = AP1 Signaling Pathway (AID 357; active means well fitted curve in either direction with a large enough effect, not every such curve was filed as active;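 further: ME-180 reporter cells stimulated with EGF at its EC50 level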); conditions: ME-180 AP-1-bla reporter, EGF-induced, beta-lactamase ratio, 5 h
Outline: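 Beta-lactamase reporter under AP-1 response element, ME-180 background. Stimulus: EC50 EGF. Compound exposure 5 h, 37 °C. Detection: CCF4, 2.5 h RT, 460/530 nm. Values: AC50 from titration.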

[10] = Stat Signaling Pathway (AID 446; active means well fitted curve in either direction with a large enough effect, not every such curve was filed as active;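 further: ME-180 cervical cancer cells given 40 pM IL-6 alongside compound; SIE-controlled beta-lactamase reporter measured as 460/530 nm FRET emission ratio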); conditions: ME-180 (cervical carcinoma) SIE beta-lactamase reporter, IL-6 stimulated, 5 h
Outline: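 FRET read-out (405 nm excitation, 460/530 nm emission) of a beta-lactamase reporter under a STAT-inducible element in ME-180 cervical carcinoma cells. Cells with compound receive 40 pM IL-6 for 5 h. Values are normalised to AC90 stimulation and AC90 JAK-inhibitor controls.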

[11] = target: Glucocorticoid receptor (Homo sapiens) (UniProt P04150); experiment: GR-EFC Redistribution (AID 451; calls by dose curve; further: potency means the concentration at half of the fitted maximal effect); conditions: CHO-K1 GR-EFC translocation, beta-gal luminescence, 2 h
Chain of Glucocorticoid receptor (Homo sapiens) (P04150 whole entry, looked up, the tested form may be a part): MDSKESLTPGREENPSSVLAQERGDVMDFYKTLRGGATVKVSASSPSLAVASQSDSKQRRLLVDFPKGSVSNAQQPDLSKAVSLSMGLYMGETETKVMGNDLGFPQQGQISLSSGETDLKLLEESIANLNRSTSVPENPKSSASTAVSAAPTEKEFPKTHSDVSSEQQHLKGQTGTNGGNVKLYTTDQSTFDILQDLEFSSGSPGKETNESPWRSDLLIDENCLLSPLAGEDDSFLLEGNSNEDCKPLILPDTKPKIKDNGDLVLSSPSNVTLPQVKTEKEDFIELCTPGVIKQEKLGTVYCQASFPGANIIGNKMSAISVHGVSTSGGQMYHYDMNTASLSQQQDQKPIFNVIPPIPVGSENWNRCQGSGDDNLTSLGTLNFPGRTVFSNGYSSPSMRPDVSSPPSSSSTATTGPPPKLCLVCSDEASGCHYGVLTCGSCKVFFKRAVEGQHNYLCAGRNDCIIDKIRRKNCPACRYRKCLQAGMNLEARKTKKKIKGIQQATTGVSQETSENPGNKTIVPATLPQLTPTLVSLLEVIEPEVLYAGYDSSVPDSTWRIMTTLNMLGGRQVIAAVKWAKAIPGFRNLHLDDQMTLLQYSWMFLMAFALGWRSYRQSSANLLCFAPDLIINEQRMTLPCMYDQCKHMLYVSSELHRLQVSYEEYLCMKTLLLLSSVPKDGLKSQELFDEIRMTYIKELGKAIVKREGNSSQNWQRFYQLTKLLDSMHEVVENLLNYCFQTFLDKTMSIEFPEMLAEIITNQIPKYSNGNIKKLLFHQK
Outline: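 Translocation of GR-ED fusion to nuclear EA restores b-gal, read by luminescence after 1 h room-temperature detection. Engineered CHO-K1 biosensor cells, 1,000/well, exposed 2 h at 37 C to titrations up to 46 uM final.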

[12] = target: Mitogen-activated protein kinase 10 (Mus musculus) (UniProt Q61831); experiment: JNK3 AlphaScreen Assay (AID 530; active means well fitted curve in either direction with a large enough effect, not every such curve was filed as active;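 further: kinase came from lysate of stimulated human HepG2 cells; signal reports phosphorylation of biotinylated GST-cJun 1-79 at Ser73 with 10 µM ATP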); conditions: JNK3 lysate, c-Jun phosphorylation; series mostly up to 57.1 µM
Outline: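 Kinase buffer: 20 mM Tris-HCl pH 7.6, 10 mM MgCl2, 1 mM DTT, 0.1 mM Na3VO4, 0.01% Tween-20; ATP 10 uM. Substrate biotin-GST-cJun(1-79), enzyme from activated HepG2 lysates. Detection by Ser73 phospho-antibody AlphaScreen.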

[13] = target: 3',5'-cyclic-AMP phosphodiesterase 4B (Homo sapiens) (UniProt Q07343); experiment: qHTS Assay for Inhibitors of PDE-IV (AID 607; active means well fitted activation curve with a large enough effect in the main read-out, with a control signal flat, not every such curve was filed as active); conditions: HEK293 ACTOne CNG channel cells, membrane potential fluorescence; series mostly up to 22.9 µM
Chain of 3',5'-cyclic-AMP phosphodiesterase 4B (Homo sapiens) (Q07343 whole entry, looked up): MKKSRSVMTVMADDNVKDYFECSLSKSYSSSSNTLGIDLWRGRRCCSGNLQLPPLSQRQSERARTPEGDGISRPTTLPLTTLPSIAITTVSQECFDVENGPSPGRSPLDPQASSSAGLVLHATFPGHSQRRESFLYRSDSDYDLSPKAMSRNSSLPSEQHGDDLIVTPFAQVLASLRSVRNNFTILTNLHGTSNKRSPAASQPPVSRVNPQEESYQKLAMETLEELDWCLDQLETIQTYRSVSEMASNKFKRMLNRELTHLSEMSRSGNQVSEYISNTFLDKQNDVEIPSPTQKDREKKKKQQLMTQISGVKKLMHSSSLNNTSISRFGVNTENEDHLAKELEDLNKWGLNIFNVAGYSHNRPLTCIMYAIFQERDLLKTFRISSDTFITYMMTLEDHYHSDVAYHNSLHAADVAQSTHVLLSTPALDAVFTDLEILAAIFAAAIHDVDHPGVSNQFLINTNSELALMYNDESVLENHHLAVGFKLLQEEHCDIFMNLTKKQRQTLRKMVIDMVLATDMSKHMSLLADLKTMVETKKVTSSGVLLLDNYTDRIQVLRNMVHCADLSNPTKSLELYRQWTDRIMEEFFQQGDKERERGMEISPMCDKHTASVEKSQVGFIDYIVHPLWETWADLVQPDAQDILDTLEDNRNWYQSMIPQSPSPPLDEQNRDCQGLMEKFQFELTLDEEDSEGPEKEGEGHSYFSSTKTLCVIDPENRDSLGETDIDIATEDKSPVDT
Outline: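 Cell-based read-out of cAMP via a modified cyclic nucleotide-gated channel and membrane potential dye (535/590 nm) in HEK293 cells expressing PDE4 endogenously. Compounds tested up to 22.9 uM final; 100 uM RO 20-1724 reference.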

[14] = qHTS Assay for Lipid Storage Modulators (AID 1519; calls by dose curve); conditions: Drosophila S3 cells, BODIPY lipid droplet/cell ratio, laser cytometry, cells loaded with oleic acid
Outline: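 Cells seeded at 5,000 per well were treated with compounds over a concentration series and loaded with oleic acid (400 uM, as added). Lipid droplet fluorescence (488 nm excitation, 500-530 nm channel) was read by laser-scanning cytometry and normalized to 20 uM Triacsin C.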

[15] = target: Ubiquitin carboxyl-terminal hydrolase 1 (Homo sapiens) (UniProt O94782); experiment: Inhibitors of USP1/UAF1: Pilot qHTS (AID 504865); conditions: purified USP1/UAF1, Ub-rhodamine cleavage fluorescence; series mostly up to 114 µM;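 further: rhodamine fluorescence freed from ubiquitin-rhodamine substrate followed over time; top concentration of the series differs between compounds; nearly all actives have a fitted effect of over 35% in size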
Chain of Ubiquitin carboxyl-terminal hydrolase 1 (Homo sapiens) (O94782 whole entry, looked up): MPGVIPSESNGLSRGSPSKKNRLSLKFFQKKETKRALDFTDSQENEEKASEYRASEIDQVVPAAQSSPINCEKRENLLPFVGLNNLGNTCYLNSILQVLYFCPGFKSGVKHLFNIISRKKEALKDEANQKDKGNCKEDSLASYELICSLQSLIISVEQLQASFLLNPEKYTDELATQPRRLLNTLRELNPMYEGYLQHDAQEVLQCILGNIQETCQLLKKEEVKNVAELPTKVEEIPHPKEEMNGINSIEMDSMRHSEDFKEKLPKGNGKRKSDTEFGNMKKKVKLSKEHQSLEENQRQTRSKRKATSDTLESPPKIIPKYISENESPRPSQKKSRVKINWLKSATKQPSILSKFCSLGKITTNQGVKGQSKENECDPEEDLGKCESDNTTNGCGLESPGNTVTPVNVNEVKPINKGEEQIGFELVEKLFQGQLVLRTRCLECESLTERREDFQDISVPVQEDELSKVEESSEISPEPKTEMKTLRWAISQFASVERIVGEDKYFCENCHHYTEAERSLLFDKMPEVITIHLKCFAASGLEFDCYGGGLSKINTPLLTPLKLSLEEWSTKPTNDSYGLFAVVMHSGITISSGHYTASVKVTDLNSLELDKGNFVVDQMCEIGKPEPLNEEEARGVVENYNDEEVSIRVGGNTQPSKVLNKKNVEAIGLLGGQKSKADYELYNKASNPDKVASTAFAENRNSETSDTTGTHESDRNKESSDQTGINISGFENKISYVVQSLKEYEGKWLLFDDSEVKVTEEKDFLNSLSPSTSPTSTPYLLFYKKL
Outline: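 Enzyme-free wells gave the negative control, while test wells held 1nM USP1/UAF1 preincubated with compound for 15 min at room temperature. Ub-Rho at 150nM final started the reaction, and fluorescence at 480/540 nm was recorded kinetically.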

[16] = target: DNA dC->dU-editing enzyme APOBEC-3G (Homo sapiens) (UniProt Q9HC16); experiment: qHTS for inhibitors of Vif-A3G interactions: Validation (AID 588379); conditions: Vif-A3G protein interaction assay; series mostly up to 46.1 µM
Chain of DNA dC->dU-editing enzyme APOBEC-3G (Homo sapiens) (Q9HC16 whole entry, looked up): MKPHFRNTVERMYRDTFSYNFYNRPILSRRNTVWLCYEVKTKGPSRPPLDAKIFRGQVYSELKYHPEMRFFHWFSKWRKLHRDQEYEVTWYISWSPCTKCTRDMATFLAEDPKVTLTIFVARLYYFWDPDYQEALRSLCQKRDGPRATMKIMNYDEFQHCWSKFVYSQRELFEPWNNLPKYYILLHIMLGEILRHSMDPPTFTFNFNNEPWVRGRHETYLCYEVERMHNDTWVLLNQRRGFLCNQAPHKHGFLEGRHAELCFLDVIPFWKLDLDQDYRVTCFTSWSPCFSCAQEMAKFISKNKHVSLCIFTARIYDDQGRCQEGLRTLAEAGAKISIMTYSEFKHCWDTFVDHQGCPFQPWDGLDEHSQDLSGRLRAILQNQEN
Outline: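 Yellow fluorescence (Ex 488, Em 500-530) of Vif-coexpressing HeLa A3G-eYFP cells, scanned by Acumen cytometer, reports blocked A3G degradation. Cells plated at 700/well overnight at 37 deg C before compound addition, then a further overnight compound incubation at 37 deg C.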

[17] = target: Cytochrome P450 1A2 (Homo sapiens) (UniProt P05177); experiment: p450-cyp1a2 (AID 410; calls by dose curve; further: potency means the concentration at half of the fitted maximal effect); conditions: recombinant CYP1A2, luciferin-ME demethylation, luminescence; series mostly up to 57 µM
Chain of Cytochrome P450 1A2 (Homo sapiens) (P05177 whole entry, looked up): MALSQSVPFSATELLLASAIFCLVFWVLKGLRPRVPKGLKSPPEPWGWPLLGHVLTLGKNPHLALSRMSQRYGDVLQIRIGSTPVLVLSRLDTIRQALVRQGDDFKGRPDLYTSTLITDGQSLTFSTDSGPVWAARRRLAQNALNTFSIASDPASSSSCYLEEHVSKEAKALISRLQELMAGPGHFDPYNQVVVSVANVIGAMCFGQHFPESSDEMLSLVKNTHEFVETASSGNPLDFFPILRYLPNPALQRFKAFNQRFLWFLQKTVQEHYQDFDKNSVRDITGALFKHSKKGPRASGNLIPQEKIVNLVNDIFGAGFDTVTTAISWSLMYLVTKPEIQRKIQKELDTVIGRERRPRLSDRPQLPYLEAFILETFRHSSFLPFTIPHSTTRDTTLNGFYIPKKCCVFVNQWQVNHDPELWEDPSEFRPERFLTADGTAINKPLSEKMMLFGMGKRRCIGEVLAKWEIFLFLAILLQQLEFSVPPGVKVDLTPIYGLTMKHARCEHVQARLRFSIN
Outline: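 Read-out is luminescence from luciferin produced by CYP1A2 demethylation of Luciferin-ME (100uM, at Km). Detection reagent stopped the 60 min NADPH-dependent reaction; signals were normalized to 57 uM furafylline.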

[18] = target: Glucocorticoid receptor (Homo sapiens) (UniProt P04150); experiment: GR-GFP Redistribution (AID 450;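 active means compounds whose dose series gives a full or clear partial fitted curve of increased nuclear translocation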; further: potency means the concentration at half of the fitted maximal effect); conditions: U2OS GR-GFP nuclear translocation, laser cytometry, 2 h
[19] = target: Cytochrome P450 2D6 (Homo sapiens) (UniProt P10635); experiment: qHTS Assay for Inhibitors and Substrates of Cytochrome P450 2D6 (AID 891); conditions: recombinant CYP2D6, luciferin-ME EGE luminescence; series mostly up to 57.1 µM; further: potency means the concentration at half of the fitted maximal effect; nearly all actives have a fitted effect of over 60% in size
Chain of Cytochrome P450 2D6 (Homo sapiens) (P10635 whole entry, looked up): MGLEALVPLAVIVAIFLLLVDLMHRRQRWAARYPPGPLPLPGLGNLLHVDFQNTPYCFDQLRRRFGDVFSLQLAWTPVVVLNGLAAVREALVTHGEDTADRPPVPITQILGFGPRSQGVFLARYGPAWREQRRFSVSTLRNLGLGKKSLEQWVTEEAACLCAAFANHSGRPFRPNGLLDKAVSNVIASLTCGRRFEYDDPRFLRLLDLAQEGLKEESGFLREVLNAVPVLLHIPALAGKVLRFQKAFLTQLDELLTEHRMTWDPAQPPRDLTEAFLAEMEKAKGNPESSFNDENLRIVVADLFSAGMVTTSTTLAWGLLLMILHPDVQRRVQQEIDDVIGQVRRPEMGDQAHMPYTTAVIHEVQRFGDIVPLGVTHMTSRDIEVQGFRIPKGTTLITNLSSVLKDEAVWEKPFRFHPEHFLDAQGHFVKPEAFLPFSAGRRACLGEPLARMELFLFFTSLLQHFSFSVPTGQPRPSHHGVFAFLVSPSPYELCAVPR
Outline: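 Luminescent read-out of luciferin formed by 5 nM human CYP2D6 demethylating 30 uM Luciferin-ME EGE (Km level) over 60 min at room temperature after NADPH regeneration addition. Data normalized to full inhibition by 1.43 uM quinidine.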

[20] = target: Cytochrome P450 2C19 (Homo sapiens) (UniProt P33261); experiment: qHTS Assay for Inhibitors and Substrates of Cytochrome P450 2C19 (AID 899); conditions: recombinant CYP2C19, luciferin-H EGE luminescence; series mostly up to 57.1 µM; further: nearly all actives have a fitted effect of over 60% in size
Chain of Cytochrome P450 2C19 (Homo sapiens) (P33261 whole entry, looked up): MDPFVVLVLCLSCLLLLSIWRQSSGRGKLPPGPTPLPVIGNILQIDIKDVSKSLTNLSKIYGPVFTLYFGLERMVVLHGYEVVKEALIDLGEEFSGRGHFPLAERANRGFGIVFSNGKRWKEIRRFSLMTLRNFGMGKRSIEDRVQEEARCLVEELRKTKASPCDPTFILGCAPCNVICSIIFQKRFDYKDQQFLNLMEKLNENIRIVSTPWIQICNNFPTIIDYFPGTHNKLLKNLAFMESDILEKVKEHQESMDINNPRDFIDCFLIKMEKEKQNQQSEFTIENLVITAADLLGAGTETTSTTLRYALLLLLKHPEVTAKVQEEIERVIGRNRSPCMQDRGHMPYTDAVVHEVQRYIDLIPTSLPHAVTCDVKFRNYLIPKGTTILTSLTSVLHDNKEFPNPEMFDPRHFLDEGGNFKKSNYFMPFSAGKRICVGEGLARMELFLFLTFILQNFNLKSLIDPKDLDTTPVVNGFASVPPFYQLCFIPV
Outline: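 Reactions contain 5nM enzyme, 10uM Luciferin-H EGE (KM) and 50mM KPO4; compound preincubates 10 min at 37C, NADPH regeneration starts turnover for 60 min. Luminescence after detection reagent gives activity.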

[21] = measured here: cell count channel max response
[22] = measured here: lipid channel max response

C[C@H](CCC(=O)O)[C@H]1CCC2C3CC[C@@H]4C[C@H](O)CC[C@]4(C)C3CC[C@@]21C (stereo partly specified)
parasite growth remaining, % of DMSO control (lower = more inhibition) [1]: 97.2%
growth, % of control [2]: 98.2%
Potency [3]: inactive
Potency [4]: inactive

OC[C@H]1OC([S-])[C@H](O)[C@@H](O)[C@H]1O.[Au+] (stereo partly specified)
remaining parasite growth % (stronger effect = lower value) [5]: 86.3%
activity, percent of control [6]: 98.2%
remaining proliferation (% of control), lower = more inhibition [7]: 78.1%
Potency [3]: inactive
Potency [4]: inactive

c1ccc(N2CCN(Cc3nc4ccccc4[nH]3)CC2)nc1
Potency [8]: inactive
Potency [3]: inactive
Potency [4]: inactive

CC(C)NC[C@@H](O)COc1cccc2[nH]ccc12
activity change, negative = inhibition ([9]; at 17.2 µM (top of the series)): 5.19% (inactive)
activity change, negative = inhibition ([9]; at 38 µM (top of the series)): 17% (inactive) and 4.44% (inactive)
activity, negative = inhibition ([10]; at 17.2 µM (top of the series)): 19% (inactive)
activity, negative = inhibition ([10]; at 38 µM (top of the series)): 12.1% (inactive) and 12.9% (inactive)
Potency [11]: > 46 µM (inactive) and > 20.6 µM (inactive)
Potency [12]: inactive
Potency [13]: inactive
activity change, negative = inhibition ([14]; at 25.7 µM (top of the series)): 0.0529% (inactive)
activity change, negative = inhibition ([14]; at 57.5 µM (top of the series)): 6.23% (inactive)
max response [14, 21]: -7.16% and 6.39%
max response [14, 22]: -7.67% and 11.8%
Potency [15]: inactive
Potency [16]: inactive
Potency [3]: inactive

N[C@@H](C(=O)O)c1ccc(C(=O)O)cc1
Potency [17]: inactive
Potency [18]: > 46 µM (inactive)
Potency [11]: > 46 µM (inactive)
Potency [12]: inactive
Potency [13]: inactive
activity change, negative = inhibition ([14]; at 57.5 µM (top of the series)): 5.37% (inactive)
max response [14, 21]: 10.8%
max response [14, 22]: 17.4%
Potency [15]: inactive
Potency [16]: inactive
Potency [3]: inactive

CS(=O)(=O)Nc1c(O)ccc2c1CCC[C@H]2C1=NCCN1
Potency [17]: inactive
Potency [18]: > 46 µM (inactive)
Potency [12]: inactive
Potency [13]: inactive
activity change, negative = inhibition ([14]; at 57.5 µM (top of the series)): -4.88% (inactive)
max response [14, 21]: -12.4%
max response [14, 22]: -17.3%
Potency [15]: inactive
Potency [16]: inactive
Potency [3]: inactive

CN1[C@H](CC(=O)c2ccccc2)CCC[C@H]1C[C@H](O)c1ccccc1
Potency [17]: 15.8 µM (active)
activity change, negative = inhibition ([14]; at 57.5 µM (top of the series)): 4.17% (inactive)
max response [14, 21]: 24.7%
max response [14, 22]: 29.8%
Potency [15]: inactive
Potency [16]: inactive
Potency [3]: inactive

N[C@@H](Cn1cc(I)c(=O)n(Cc2ccc(C(=O)O)cc2)c1=O)C(=O)O
Potency [17]: 31.6 µM (active)
Potency [18]: > 46 µM (inactive)
Potency [11]: > 46 µM (inactive)
Potency [12]: inactive
Potency [19]: 2.51 µM (active)
activity change, negative = inhibition ([14]; at 57.5 µM (top of the series)): 2.45% (inactive)
max response [14, 21]: 4.58%
max response [14, 22]: 1.43%
Potency [15]: inactive
Potency [16]: inactive
Potency [3]: inactive

CCCCCCCCCCCC(=O)O[C@H](CC(=O)O)C[N+](C)(C)C
Potency [17]: inactive
Potency [11]: > 46 µM (inactive)
Potency [13]: inactive
activity change, negative = inhibition ([14]; at 57.5 µM (top of the series)): -2.15% (inactive)
max response [14, 21]: -5.13%
max response [14, 22]: -11.1%
Potency [15]: inactive
Potency [16]: inactive
Potency [3]: inactive

NC(N)=Nc1ccc(Cl)cc1
Potency [17]: inactive
Potency [18]: > 46 µM (inactive)
Potency [11]: > 46 µM (inactive)
Potency [12]: inactive
Potency [13]: inactive
Potency [20]: inactive
activity change, negative = inhibition ([14]; at 57.5 µM (top of the series)): -3.61% (inactive)
max response [14, 21]: -0.36%
max response [14, 22]: -4.97%
Potency [15]: inactive
Potency [16]: inactive
Potency [3]: inactive
